# Measured values taken from the supplement of paper PMC6288085.
# Structures can show the parent of a compound that is named as a salt. ± gives the uncertainty stated by the source.
# Test system: Caenorhabditis elegans N2
# Experiment: food intake (mean delta OD600 / animal over 72 h) with 50 uM loxapine co-treatment (OD600 units per animal); higher = more food eaten (less suppression of loxapine-induced hyperphagia)
# Details: first compound 33 µM, loxapine concentration 50 µM
# Procedure: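 C. elegans N2 adults (FUDR-sterilised, day 1) in 96-well plates fed gamma-irradiated bacteria. Each library drug (MedChemExpress FDA-approved library) at 33 uM was combined with loxapine at 50 uM. Food intake was measured as bacterial clearance: the change in OD600 from day 1 to 72 h, normalised per animal (mean over 14-21 wells of about 10-12 worms). Drugs flagged for bacterial lysis or sickness were excluded by the authors.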
row,Structure (SMILES),food intake
1,CN1[C@@H]2CC(O)C[C@H]1[C@@H]1O[C@@H]12 (some centres not stated) [scopine (hydrochloride)] + CN1CCN(C2=Nc3ccccc3Oc3ccc(Cl)cc32)CC1 [loxapine],0.00616 ± 0.012
2,O=[N+]([O-])C(Br)(CO)CO [bronopol] + CN1CCN(C2=Nc3ccccc3Oc3ccc(Cl)cc32)CC1 [loxapine],0.0259 ± 0.0077
3,C=CCN1CC[C@]23c4c5ccc(O)c4O[C@H]2C(=O)CC[C@@]3(O)[C@H]1C5 [naloxone (hydrochloride)] + CN1CCN(C2=Nc3ccccc3Oc3ccc(Cl)cc32)CC1 [loxapine],0.0254 ± 0.0053
4,C[N+](C)(C)CCCCCCCCCC[N+](C)(C)C [decamethonium (bromide)] + CN1CCN(C2=Nc3ccccc3Oc3ccc(Cl)cc32)CC1 [loxapine],0.0222 ± 0.0054
5,Cc1ccc(O)cc1.Cc1cccc(O)c1.Cc1ccccc1O [cresol] + CN1CCN(C2=Nc3ccccc3Oc3ccc(Cl)cc32)CC1 [loxapine],0.0212 ± 0.0037
6,O=C(N/N=C/c1ccc([N+](=O)[O-])o1)c1cc([N+](=O)[O-])cc([N+](=O)[O-])c1O [nifursol] + CN1CCN(C2=Nc3ccccc3Oc3ccc(Cl)cc32)CC1 [loxapine],0.0249 ± 0.0032
7,COc1ccc(CN2CCNCC2)c(OC)c1OC [trimetazidine (dihydrochloride)] + CN1CCN(C2=Nc3ccccc3Oc3ccc(Cl)cc32)CC1 [loxapine],0.0224 ± 0.003
8,Oc1cccc2cccnc12 [8-hydroxyquinoline] + CN1CCN(C2=Nc3ccccc3Oc3ccc(Cl)cc32)CC1 [loxapine],0.0224 ± 0.0032
9,C[C@]12CCC(=O)C(O)=C1CC[C@@H]1[C@@H]2CC[C@]2(C)C(=O)CC[C@@H]12 [formestane] + CN1CCN(C2=Nc3ccccc3Oc3ccc(Cl)cc32)CC1 [loxapine],0.0217 ± 0.0021
10,CCC1(c2cccc(O)c2)CCCCN(C)C1 (configuration not stated) [meptazinol (hydrochloride)] + CN1CCN(C2=Nc3ccccc3Oc3ccc(Cl)cc32)CC1 [loxapine],0.0231 ± 0.0039
11,CCCCCCCCCCC(=O)O[C@H]1CC[C@H]2[C@@H]3CCC4=CC(=O)CC[C@]4(C)[C@H]3CC[C@]12C [testosterone (undecanoate)] + CN1CCN(C2=Nc3ccccc3Oc3ccc(Cl)cc32)CC1 [loxapine],0.0238 ± 0.0023
12,COc1cc2c(cc1OC)C1CC(=O)C(CC(C)C)CN1CC2 (configuration not stated) [tetrabenazine] + CN1CCN(C2=Nc3ccccc3Oc3ccc(Cl)cc32)CC1 [loxapine],0.0274 ± 0.017
